Abeta yeast res = qHTS for compounds that reverse cellular toxicity of Amyloid beta (A-beta) peptide in yeast: Primary Screen. yeast expressing A-beta42, growth rescue, OD600, 48 h; response scale: 0% DMSO, 100% iron-clioquinol control. Potency, µM (titrated, usually from 46.1 µM), hits mostly activators. 0.063% of 410,000 active. AID 1347071, 2019; further: nearly all actives have a fitted effect of over 55% in size
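Yeast A-beta toxicity model in growth medium with pinned compounds, 48 h at 30 C; growth read as absorbance at 600 nm. Normalized to FeCl3/clioquinol equimolar mix (positive) and DMSO (negative).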
aSyn yeast inh = qHTS of alpha-syn Inhibitors; Yeast expressing alpha-synuclein, growth rescue, BacTiter-Glo, 24 h; Potency, µM (top dose mostly 46.1 µM), for the others: at the top dose growth rescue (activation), hits mostly activators; 0.14% of 370,000 active; AID 652106, 2013; further: % of control where 0% means no effect; nearly all actives have a fitted effect of over 65% in size
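Readout is rescue of growth in alpha-synuclein-expressing yeast, so inhibitors of toxicity appear as activators. Growth after 24 hr at 30 deg C in galactose medium is quantified by luminescence.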
TDP43 rescue = qHTS of TDP-43 Inhibitors | TDP-43 expressing yeast growth rescue, BacTiter-Glo, 24 h | Potency, µM (doses to about 46.1 µM), without a hit: top-dose growth rescue (activation), actives largely listed as activators | 1.8% of 410,000 active; further: % of control where 0% means no effect; nearly all actives have a fitted effect of over 50% in size
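Readout is BacTiter-Glo luminescence of cell growth, so inhibitors register as activators. TDP-43-expressing yeast at OD600=0.02 in galactose medium, after raffinose pregrowth to mid-log, were incubated with compound for 24 hr at 30 deg C.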
FUS suppressor = qHTS for Suppressors of FUS Proteinopathy: Primary screen using FUS-linked yeast assay; Potency, µM (series often up to 76.6 µM), usual class: activators; S. cerevisiae FUS-expressing, growth rescue, OD600, 24 h; AID 1347120, 2019; 0.24% of 390,000 active;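 further: plate controls were DMSO vehicle for no effect and reference control for full effect; nearly all actives have a fitted effect of over 55% in size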
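Steps: raffinose overnight preculture; dilution to OD 0.005 in 2% galactose minimal medium; compound addition (concentration series); 24hr at 30C, 99% humidity; absorbance read at 600 nm.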
An asterisk follows results filed as active; [ ] = another dose, or the depositor's remark. Sampled rows, rich in hits. Any-hit rate of the full collection: about 2.1%. The call rests on the fitted dose curve; in most records, active means well fitted curve in the direction sought with a large enough effect; inconclusive means small, poorly fitted or top-dose-only effect, or another doubt; inactive means no such curve, though single readings can be large; an effect the other way counts as inactive or inconclusive. Potency means the concentration at half of the fitted maximal effect.

`O=C(CCc1nc2ccccc2s1)NCc1ccccc1F` gave Abeta yeast res 20µM*, aSyn yeast inh -1%, TDP43 rescue 12% and FUS suppressor inactive.
Screening COc1ccc(NC(=S)N2CCC3CC2c2c(Cl)cccc23)c(OC)c1 (configuration not stated) returned Abeta yeast res inactive, aSyn yeast inh 2%, TDP43 rescue 14µM* and FUS suppressor inactive.
For CCCCc1nc(NCCNC(=O)c2ccccc2)c(C#N)c2c1CSC(C)(C)C2 the results were Abeta yeast res inactive, aSyn yeast inh -7%, TDP43 rescue 22µM* and FUS suppressor inactive.
For Cc1c(NC(=O)C2CCCN(S(=O)(=O)c3ccc(Br)s3)C2)c(=O)n(-c2ccccc2)n1C (configuration not stated) the results were FUS suppressor inactive.
For CCOc1ccc(-c2nc(N)ncc2-c2ccc(Cl)cc2)c(O)c1 the results were Abeta yeast res inactive, aSyn yeast inh 3%, TDP43 rescue 22µM* and FUS suppressor inactive.
Screening Cc1ccc(C(=O)NCc2ccco2)cc1[N+](=O)[O-] returned Abeta yeast res inactive, aSyn yeast inh 0%, TDP43 rescue 8% and FUS suppressor inactive.
For CN(c1c2c(nc3ncnn13)CCCC2)C1CCCCC1 the results were FUS suppressor inactive.
CCc1ccc(S(=O)(=O)NCCc2csc(-c3cccnc3)n2)s1 was read as Abeta yeast res inconclusive, aSyn yeast inh -26%, TDP43 rescue 13µM* and FUS suppressor inactive.
Cc1ccc(Nc2nc(CSc3nnnn3C)cs2)cc1 was read as Abeta yeast res inactive, aSyn yeast inh 0%, TDP43 rescue inconclusive and FUS suppressor inactive.
For C=CCn1c(Sc2ncc([N+](=O)[O-])s2)n[nH]c1=O the results were Abeta yeast res inactive, aSyn yeast inh 2%, TDP43 rescue 13µM* and FUS suppressor inactive.
For Cc1onc(-c2c(F)cccc2Cl)c1C(=O)c1ccccc1 the results were Abeta yeast res inconclusive, aSyn yeast inh 17%, TDP43 rescue 0% and FUS suppressor inactive.
CCC(C)NC(=O)c1c(N)n(/N=C/c2ccccn2)c2nc3ccccc3nc12 (configuration not stated) was read as Abeta yeast res inactive, aSyn yeast inh -8%, TDP43 rescue 6% and FUS suppressor inactive.
Screening NC(=O)[C@H]1CC2(CC(c3cccc(NC(=O)[C@H]4CCC(=O)N4)c3)=NO2)CN1C(=O)CC(c1ccccc1)c1ccccc1 (some centres not stated) returned Abeta yeast res inactive, aSyn yeast inh -5%, TDP43 rescue 2% and FUS suppressor inconclusive.
For CCc1ccc(CCNC(=O)OC2CC3CC2[C@H]2CCCCN2C3)cc1 (some centres not stated) the results were FUS suppressor inactive.
O=c1cnn([C@@H]2O[C@H](CO)[C@@H](O)[C@H]2O)c(=O)[nH]1 was read as Abeta yeast res inconclusive, aSyn yeast inh 5.6µM*, TDP43 rescue 13% and FUS suppressor inactive.
O=C1CSC2(C(=O)N(Cc3cccc(C(F)(F)F)c3)c3ccccc32)N1c1ccc(F)c(F)c1 (configuration not stated) was read as Abeta yeast res inactive, aSyn yeast inh -14%, TDP43 rescue inconclusive and FUS suppressor inconclusive.
O=C(CSc1nc(=O)n(Cc2ccccn2)c2c1CCC2)Nc1ccccc1 was read as Abeta yeast res inactive, aSyn yeast inh 0%, TDP43 rescue 17% and FUS suppressor inactive.
Screening Cc1ccc(-c2cc(C(=O)NN=Cc3cccc4ccccc34)[nH]n2)cc1C returned FUS suppressor inactive.
Screening O=C(Nc1ccccc1)OCC1COC(c2ccccc2)(c2ccccc2)O1 (configuration not stated) returned Abeta yeast res inactive, aSyn yeast inh 11% and TDP43 rescue 20µM*.
Screening O=C(CSc1ncnc2sccc12)NCc1ccc2c(c1)OCO2 returned Abeta yeast res inactive, aSyn yeast inh inconclusive, TDP43 rescue 16µM* and FUS suppressor inactive.
For CC(=O)c1ccc(N/N=C(/C(N)=O)C2=NC(C)(C)Cc3ccccc32)cc1 the results were Abeta yeast res inactive, aSyn yeast inh 0%, TDP43 rescue 15% and FUS suppressor inactive.
CN(C)c1nc(Cl)nc(N(C#N)CCOc2ccccc2)n1 was read as Abeta yeast res inactive, aSyn yeast inh 1%, TDP43 rescue 11µM* and FUS suppressor inactive.
COc1cccc(CCn2c(N)cc(=O)[nH]c2=S)c1OC was read as aSyn yeast inh -3%.
For CCC(C)N(C(=O)CN1C(=O)C2CCCCN2C(=O)c2ccccc21)C(C)CC (configuration not stated) the results were FUS suppressor inactive.
Screening CC(C)(C)c1ccc(Nc2n[nH]c3ccccc23)cc1 returned Abeta yeast res inactive, aSyn yeast inh 6%, TDP43 rescue 35µM* and FUS suppressor inconclusive.
For CCOC(=O)c1noc2ncn(Cc3ccc([N+](=O)[O-])cc3)c(=O)c12 the results were Abeta yeast res inactive, TDP43 rescue 20µM* and FUS suppressor inactive.
Screening Cc1cc(C)cc(NC(=O)NC2CCN(S(=O)(=O)c3ccc(F)cc3)CC2)c1 returned FUS suppressor inactive.
`O=C(/C=C/c1ccnc2ccccc12)c1cccs1` gave Abeta yeast res inactive, aSyn yeast inh 2%, TDP43 rescue 3.5µM* and FUS suppressor inactive.
For Cc1sc2ccccc2[n+]1CC(=O)c1ccccc1 the results were Abeta yeast res inactive, aSyn yeast inh 7%, TDP43 rescue 11µM* and FUS suppressor inconclusive.
`O=C1CC(c2cc(Br)ccc2F)c2cc3c(cc2N1)CCC3` (configuration not stated) gave Abeta yeast res inactive, aSyn yeast inh 4.5µM*, TDP43 rescue -24% and FUS suppressor inactive.
`CC(=O)N1CCN(C(=O)c2ccc3oc(CCCc4ccccc4)nc3c2)CC1` gave Abeta yeast res inactive, aSyn yeast inh 2%, TDP43 rescue 3% and FUS suppressor inactive.
For COC(=O)[C@]12CCCCC=C1N(Cc1ccc(Cl)cc1Cl)C(=O)[C@H](CC(=O)N1CCCCC1)C2 the results were Abeta yeast res inactive, aSyn yeast inh 11%, TDP43 rescue inconclusive and FUS suppressor inconclusive.
`CCc1cc(=O)oc2c3c(cc(OCC(=O)NCc4ccco4)c12)OC(C)(C)CC3` gave Abeta yeast res inactive, aSyn yeast inh -2%, TDP43 rescue 35µM* and FUS suppressor inactive.
Cc1c(C(=O)NCCc2ccc(Cl)cc2)sc2nc3n(c(=O)c12)CCCC3 was read as Abeta yeast res inactive, TDP43 rescue 18µM* and FUS suppressor inconclusive.

Compound activity (PubChem)
